# Only some compounds are listed: those with a hit (about 3.4% of all), similar ones and a draw of the others.
# ANO1 activ: TMEM16A chloride channel activators or potentiators, primary screen, cell-based, HTS. Anoctamin-1 (Mus musculus), Q8BHY3. HEK293 TMEM16A/YFP-H148Q/I152L, iodide quench fluorescence; active compounds read low. B-score at 10 µM. actives 0.3% (n = 340,000);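 active means fluorescence-ratio B-score plate-corrected deviation score at least 3 library SD below zero, with starting fluorescence score within 5 deviations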;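 further: channel opened by trigger with iodide after compound preincubation; score built on the fluorescence ratio of max minus min over baseline; more negative score means more quench and so TMEM16A activation or potentiation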
# MEKK2mut PB1 HTS: MEK5 binding signal on mutant MEKK2 PB1, primary screen, biochemical, multiplex bead flow cytometry, Alexa488-MEK5 | Alexa488-MEK5 binding to MEKK2 mutant | actives 0.35% (n = 290,000) | percent response, % at 10 µM; in the data active means percent response above about 24%, passing the limit was not always enough
# ANO1 block: TMEM16A chloride channel inhibitors, primary screen, cell-based, HTS; AID 588511, 2011; Anoctamin-1 (Mus musculus), Q8BHY3; HEK293 TMEM16A/YFP iodide influx fluorescence, ionomycin; actives 1.2% (n = 310,000); normalized B-score (activity score, 25-100; higher = stronger inhibition) at 10 µM;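 active means ratio plate-corrected score three or more library SD toward inhibition, starting fluorescence score within five deviations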;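 further: score derived from kinetic fluorescence span divided by baseline fluorescence per well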
# NTR1 agonist: agonists of human NTR1, primary screen, imaging, U2OS cells, beta-arrestin-GFP, high content; AID 493036, 2011; activation, % at 20 µM; actives 0.17% (n = 330,000); NTR1-U2OS beta-arrestin-GFP spot imaging, agonist mode;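 active means activation at or above 40% of the spot to cytoplasm intensity ratio, with at least 20 cells analyzed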;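 further: 0% = DMSO without peptide and 100% = 100 nM NTR1 peptide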
# MEKK3 PB1 HTS: modulators of MEKK3-MEK5 PB1 binding, primary screen, biochemical, wildtype MEKK3, multiplex bead flow cytometry, Alexa488-MEK5 | Mitogen-activated protein kinase kinase kinase 3 (Homo sapiens), Q99759 | bead-based flow cytometry, Alexa488-MEK5 binding to MEKK3; actives lie on both sides; 0 = blocked by unlabeled MEK5, 100 = vehicle | binding response (% of control), % at 10 µM | actives 1.4% (n = 290,000) | AID 1529, 2009;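 active means binding response more than 3 SD above or below the average of its plate-row segment, actives on both sides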;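 further: Alexa488 bead fluorescence after subtracting the streptavidin-only scavenger bead signal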
# MEKK2 WT-MEK5: modulators of MEK5 binding to wildtype MEKK2, primary screen, biochemical, multiplex bead flow cytometry, Alexa488-MEK5; Mitogen-activated protein kinase kinase kinase 2 (Homo sapiens), Q9Y2U5; Alexa488-MEK5 binding to MEKK2 WT; actives lie on both sides; binding response (% of control), % at 10 µM; actives 1.1% (n = 290,000); AID 1531, 2009; in the data active means binding response below about 67% or above about 130%
# * hit, by the source's call; i = inactive; . = no result shown; [ ] = remark or other dose.
SMILES,ANO1 activ,MEKK2mut PB1 HTS,ANO1 block,NTR1 agonist,MEKK3 PB1 HTS,MEKK2 WT-MEK5
O=C(CCCn1c(=O)[nH]c2cc(Cl)ccc2c1=O)NC1CCCCCC1,i,4.0,25*,-1.1,118.0,115.0
COc1cccc(/C=N/NC(=O)CNC(=O)COc2cccc(C)c2)c1O,i,0.0,i,38.4,98.0,98.0
COC(=O)CCC(=O)OC1(C)C(=O)C2=CN(Cc3ccccc3)C(c3ccc(OC)cc3)=CC2=C(Br)C1=O (centres undefined),i,-4.0,i,-4.5,90.0,-6.0*
Cc1nn(CC(=O)N2CCN(C)CC2)c(=O)c2ccccc12,i,-43.0,i,1.3,98.0,97.0
C#CCOCCOCCOCCNc1nc(N2CCN(C(=O)CCCCCCCCCCNC(=O)Cn3cc(CCCCCN)nn3)CC2)nc(N2CCN(C(=O)CCCCCCCCCCNC(=O)[C@@H](CCSC)n3cc(CCO)nn3)CC2)n1,-4.6*,.,i,1.0,.,.
N#Cc1c(F)cccc1NCc1cccs1,i,5.0,i,-0.8,103.0,102.0
Cc1cc(=O)oc2cc(OC(C)C(=O)Nc3ccc(N4CCCCC4)cc3)ccc12 (centres undefined),i,5.0,i,3.3,98.0,-1.0*
N#C/C(=C(/O)COc1ccc(Cl)cc1)c1nc2ccccc2s1,i,4.0,100*,3.9,99.0,93.0
Cc1cccc(C(=O)NNC(=S)NC(=O)c2ccccc2)c1,i,.,100*,1.5,.,.
CC(C)CC(=O)Nc1nc2ccc(S(C)(=O)=O)cc2s1,i,1.0,i,0.0,98.0,-11.0*
Cc1cccc(Nc2nc(Cl)ncc2F)c1C,i,3.0,i,2.0,105.0,108.0
O=C(c1cccc(S(=O)(=O)NCc2ccccc2)c1)N1CCCC(C(F)(F)F)C1 (centres undefined),i,.,i,1.0,.,.
COc1ccc(COc2cc(-c3cccc(OC)c3)nc3ccc(NC(=O)c4ccc(N(C)C)cc4)cc23)cc1,i,3.0,i,-0.4,100.0,95.0
COc1ccc(C(=O)/C=C/C(=O)N(CC(=O)NC2CCCCC2)CC2CCCO2)c(O)c1 (centres undefined),-6*,-3.0,100*,23.2,90.0,95.0
CCN1CCc2c(C#N)c(N3CCOCC3)nc(NCc3ccccc3)c2C1,i,.,.,.,.,.
CC(C)(C)c1cc(CCC(=O)NNC(=S)NC(=O)c2ccccc2)cc(C(C)(C)C)c1O,-6.15*,-3.0,100*,9.6,98.0,96.0
COc1ccc2[nH]c3c(c2c1)CCN1C(=O)N([C@@H](C)C(=O)NCCc2ccc(F)cc2)C(=O)[C@]31C,i,8.0,i,4.7,104.0,109.0
CCOC(=O)c1c(CN2CCN(C)CC2)n(-c2ccccc2)c2cc(Br)c(O)cc12,i,13.0,i,22.7,103.0,130.0
CCCOc1cccc(-c2cc(C(=O)N/N=C/c3cccnc3)c3ccccc3n2)c1,i,-4.0,25*,5.6,101.0,90.0
Cc1ccc(C(=O)NNC(=S)NC(=O)c2ccccc2)cc1,i,.,100*,2.2,.,.
COc1ccc(N2C(=O)C3CCCN3C2c2ccc(C)o2)cc1Cl (centres undefined),i,-6.0,25*,0.9,78.0,81.0
CCN(CC)CCNC(=O)c1c(C)oc2cc(Br)c(OC)cc12,i,-5.0,i,2.6,86.0,100.0
COc1cc(C(=O)NNC(=O)c2ccc(F)cc2)ccc1OCC(=O)N1CCOCC1,i,.,.,-0.5,.,.
CCc1ccc(NC(=O)Cn2cnc3c(=O)n(C)c(=O)n(C)c32)cc1,i,-1.0,i,-1.1,100.0,98.0
CCOC(=O)C1CCCN(S(=O)(=O)c2cccc3cccnc23)C1 (centres undefined),i,-1.0,i,-1.2,98.0,98.0
SMILES,ANO1 activ,MEKK2mut PB1 HTS,ANO1 block,NTR1 agonist,MEKK3 PB1 HTS,MEKK2 WT-MEK5
CCOc1ccc(-c2cc(C(=O)OC)[nH]n2)cc1,i,880.0*,i,0.9,162.0*,97.0
CCC1=NN(C(=O)c2ccccc2Br)C(O)(c2ccc(Br)cc2)C1 (centres undefined),i,4.0,i,-0.9,104.0,101.0
O=C(CN(c1ccc(F)cc1)S(=O)(=O)c1ccccc1)N1CCOCC1,i,8.0,i,-0.6,107.0,112.0
NC(=O)c1ccc(NS(=O)(=O)c2ccc(Br)s2)cc1,-20.7*,.,.,-1.9,.,.
CN(CC(=O)Nc1ccccc1F)S(=O)(=O)c1ccc2c(c1)n(C)c(=O)c(=O)n2C,i,11.0,i,0.0,108.0,113.0
O=C(c1cccnc1)N1CCN(Cc2cccc(Br)c2)CC1,-5.82*,-6.0,i,-0.5,86.0,91.0
Cc1ccnc(NC(=O)c2ccc(COc3ccc(Cl)cc3)o2)c1,-10*,.,i,-0.5,.,.
CCn1nc(NS(=O)(=O)c2ccccc2[N+](=O)[O-])c2cc3cccc(C)c3nc21,i,3.0,i,0.4,104.0,105.0
Cc1nn(CCCC(=O)N2CCN(c3ccc(F)cc3)CC2)c(C)c1[N+](=O)[O-],i,-1.0,i,0.8,101.0,97.0
O=C(NCCCN1CCCC1)C1CCN(C(=O)c2cc3sccc3n2Cc2ccc(F)cc2)CC1,i,28.0*,i,0.1,109.0,168.0*
COc1ccc(NC(=O)c2[nH]c(C)c(C(C)=O)c2C)cc1,i,-3.0,i,1.3,101.0,97.0
CCN1CCN(c2cc(N3CCN(C(=O)c4ccco4)CC3)c3c4c(onc24)-c2ccccc2C3=O)CC1,i,-1.0,i,-1.0,78.0*[inhibitor],86.0
O=C1CC(=O)NC(SCC(=O)Nc2ccccc2[N+](=O)[O-])=N1,i,6.0,i,-2.2,104.0,103.0
CN(C)CCCN(C(=O)c1ccco1)c1nc(-c2ccc(Cl)cc2)cs1,i,8.0,i,3.3,100.0,138.0
COc1cccc(C(=O)NNC2=C(C(=O)C(F)(F)F)CCC2)c1,i,2.0,i,1.0,103.0,100.0
COc1cc(/C=C(\C#N)c2nc3ccccc3s2)cc([N+](=O)[O-])c1O,-16.2*,-1.0,.,4.4,119.0,112.0
O=C(NCCCN1CCCCCC1)c1cc2c(=O)oc3ccccc3c2s1,i,23.0,i,2.5,106.0,136.0*
Cc1ccc(NS(=O)(=O)c2cc([N+](=O)[O-])ccc2NNC(=S)Nc2cc(C)ccc2C)c(C)c1,i,-2.0,100*,9.0,103.0,103.0
CN1CCN(S(=O)(=O)c2cccc(C(=O)N(Cc3ccccc3)c3ccccc3)c2)CC1,i,-6.0,i,-0.3,95.0,92.0
